Data taken from PubChem BioAssay AID492999 (Johns Hopkins Ion Channel Center, 2010).
The whole screen tested about 1,700 compounds, of which about 1,100 (65%) were called active.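 Rule for the calls: active = duplicate-averaged calcium response above the buffer-only control mean plus 5 SD of those controls; inactive = the rest.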 The set was probably picked from earlier hits. The list is a sample of the results.

assay: enhanced carbachol calcium response, M3R/RGS4 cells, RGS4 inhibitor project, cell-based, validation screen, HEK293 M3R/RGS4, calcium flux (AID 492999); details: HEK293 M3R/RGS4, carbachol calcium Fluo-4 fluorescence, at 10 µM, carbachol added at its EC20; stronger effect = higher value, 0 = buffer wells, 100 = carbachol control;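 for calcium response: integrated fluorescence ratio F max minus min over baseline F0; higher response in RGS4-induced cells means RGS4 inhibition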

Row | SMILES | calcium response
1 | O=C(Nc1ccccc1)OCc1cc(-c2ccc(Cl)cc2)on1 | inactive
2 | C=CCOc1ccc(/C=C2/C(=O)ON=C2C)cc1OCC | 14.5% (active)
3 | O=C(NCCCc1ccccc1)C1CCC(CNc2c(N3CCCCC3)c(=O)c2=O)CC1 (centres undefined) | inactive
4 | O=C(O)c1ccc2c(=O)n3c(nc2c1)/C(=C/c1ccc(Cl)c([N+](=O)[O-])c1)CC3 | inactive
5 | O=C(Nc1ccc(Cl)cc1)OCc1cc(-c2ccccc2)on1 | inactive
6 | Cc1ccc(Sc2cc(N3CCOCC3)nc(-c3ccccc3)n2)cc1 | 28% (active)
7 | C#CCOc1ccc(/C=C2/C(=O)NN(c3ccccc3)C2=O)cc1OC | 9% (active)
8 | CS(=O)(=O)N(CC(O)Cn1c2ccccc2c2ccccc21)c1cccc2ccccc12 (centres undefined) | 14.5% (active)
9 | Cc1cc(-c2n[nH]c(=S)n2/N=C/C(Br)=C/c2ccccc2)n[nH]1 | 18% (active)
10 | CCc1nnc(NS(=O)(=O)c2ccc(N=Cc3c(C)[nH]n(-c4ccc(C)cc4)c3=O)cc2)s1 | inactive
11 | CCOC(=O)C1CCN(C(c2cc3cc(C)cc(C)c3[nH]c2=O)c2nnnn2C2CCCCC2)CC1 (centres undefined) | 18% (active)
12 | Cc1c(NC(=O)c2coc(=O)c(Br)c2)c(=O)n(-c2ccccc2)n1C | 24.5% (active)
13 | COC(=O)C1CCN(C(=O)c2cc(=O)[nH]c3ccccc23)CC1 | inactive
14 | Cc1nc(Nc2ccc(S(=O)(=O)N3CCCC3)cc2)c2nnn(Cc3ccccc3)c2n1 | inactive
15 | Nc1cccc(-c2cc(-c3ccccc3)nc(-c3cccc(N)c3)n2)c1 | 13.5% (active)
16 | COc1cc(/C=C2/SC(=S)N(Cc3ccccc3)C2=O)cc(OC)c1O | inactive
17 | COc1cc(Br)cc(/C=N/c2ncn[nH]2)c1O | 8% (active)
18 | COCCCNC(=S)N(CCN(C)C)Cc1cc2cc3c(cc2[nH]c1=O)OCCO3 | inactive
19 | O=S(=O)(Nc1nccs1)c1ccc2c(c1)OCCO2 | inactive
20 | COc1cc(/C=C2/C(=O)NN(c3cccc(Cl)c3)C2=O)cc(Br)c1O | 30.5% (active)
21 | O=C(O)C(c1ccccc1)N1C(=O)/C(=C\c2ccc(-c3cccc(Cl)c3)o2)SC1=S (centres undefined) | 13.5% (active)
22 | Cc1cc(C)nc(S/C=C/C(=O)c2ccccc2)n1 | 19.5% (active)
23 | Nc1ccccc1SC(C[N+](=O)[O-])c1ccccc1 (centres undefined) | 38.5% (active)
24 | C#CCOc1ccc(/C=C2/C(=O)ON=C2C)cc1OCC | 16% (active)
25 | O=C(/C=C/c1ccc(Cl)c([N+](=O)[O-])c1)c1cccnc1 | 9% (active)
26 | O=C(O)c1ccc2c(c1)C(=O)N(c1ccc(/C=C/C(=O)c3ccccc3)cc1)C2=O | 93% (active)
27 | CCOC(=O)C1=NN(c2ccc(Cl)cc2)/C(=C/C2=NCCc3cc(OC)c(OC)cc32)S1 | 10.5% (active)

Row | SMILES | calcium response
28 | Cc1ccc(S/C(=N\S(=O)(=O)c2ccc(Cl)cc2)c2ccccc2)cc1 | inactive
29 | O=[N+]([O-])c1c(NCCO)cc(Sc2nc3ccccc3s2)c2nonc12 | inactive
30 | COc1ccc(OC)c(S(=O)(=O)N2CCCC(C(=O)N3CCC(C(N)=O)CC3)C2)c1 (centres undefined) | inactive
31 | Cn1c(-c2ccco2)nc2cc3ccccc3cc21 | inactive
32 | COc1ccc(S(=O)(=O)Nc2ccc(O)c(Sc3nc4ccccc4s3)c2)cc1 | 23% (active)
33 | Cc1ccc(/C=C2\CCn3c2nc2cc(C(=O)O)ccc2c3=O)c(C)c1 | 52% (active)
34 | C1=C(N2CCOCC2)/C(=C/c2nc3ccccc3[nH]2)CC1 | 49% (active)
35 | CCC(c1nnnn1Cc1ccco1)N(Cc1cc2cc(OC)ccc2[nH]c1=O)C1CCCCC1 (centres undefined) | inactive
36 | CCc1ccc(C2C(C#N)=C(N)N(N3CCOCC3)C3=C2C(=O)CC(C)(C)C3)s1 (centres undefined) | inactive
37 | C=CCSc1nc2c(c(=O)[nH]1)C(C(C)C)C(C#N)=C(N)O2 (centres undefined) | 26% (active)
38 | COC(=O)Cn1cc(/C=C/[N+](=O)[O-])c2ccccc21 | 33.5% (active)
39 | O=C1c2ccccc2NC(c2ccc(-c3cccc(Cl)c3)o2)N1O (centres undefined) | 24.5% (active)
40 | O=[N+]([O-])/C=C/c1ccc2c(ccn2Cc2ccccc2)c1 | 56.5% (active)
41 | COc1ccc(/C(O)=C2/C(=O)C(=O)N(c3nc(C)c(C)s3)C2c2ccco2)cc1 (centres undefined) | inactive
42 | COc1ccc(/C=C/C(=O)c2ccc(OC)cc2O)cc1 | inactive
43 | CNc1nc(Nc2ccc(C)c(Cl)c2)nc(N)c1[N+](=O)[O-] | 6% (active)
44 | CNCC(O)c1ccc(O)c(O)c1 (centres undefined) | 21.5% (active)
45 | O=C(/C=C/Sc1ncn[nH]1)c1ccc(Cl)cc1 | 45.5% (active)
46 | O=C1NC(c2ccc(-c3ccccc3[N+](=O)[O-])o2)C(C(=O)c2ccc(Cl)cc2)C(O)(C(F)(F)F)N1 (centres undefined) | 18.5% (active)
47 | Cc1ccc(C)c(Cn2nnc3c(=O)[nH]c(C(=O)Nc4ccc(F)cc4)nc32)c1 | 56.5% (active)
48 | COc1ccc(NCc2nnc(SCc3ccccc3)n2-c2ccc(OC)cc2)cc1 | inactive
49 | Cc1ccc(SC(CC(=O)c2ccc(C(C)(C)C)cc2)C(=O)O)cc1 (centres undefined) | inactive
50 | CCOc1ccc(/C=N/NC(=O)CSc2ccccn2)cc1O | inactive
51 | O=C(CCN1CCc2ccccc2C(O)(c2ccccc2)C1)c1ccc2c(c1)OCCO2 (centres undefined) | 100% (active)
52 | C=C(C)C(=O)O[C@H]1C/C(C)=C\C(=O)/C=C(\C)[C@H](O)[C@@H]2OC(=O)C(=C)[C@@H]21 | 26.5% (active)
53 | Cc1nc(-c2ccccc2)sc1C(=O)/C=C/c1ccccc1 | 10% (active)
54 | CC(=O)Nc1ccc(S(=O)(=O)Nc2nc(-c3ccc(C(C)(C)C)cc3)cs2)cc1 | 19.5% (active)

Row | SMILES | calcium response
55 | CC(C)Cc1nc(Nc2ccc(S(=O)(=O)N3CCCC3)cc2)c2nnn(Cc3ccccc3)c2n1 | inactive
56 | CC(C)c1nc(SCC(=O)Nc2cccc(C(=O)O)c2)c2c3c(sc2n1)CCCC3 | 27.5% (active)
57 | Cc1ccc(NC(=O)c2c(NC(=O)CCC(=O)O)sc3c2CCCCC3)cc1 | inactive
58 | Cc1ccsc1/C=N/n1c(=S)[nH]nc(C)c1=O | 22.5% (active)
59 | Brc1ccc(-c2csc(N/N=C/c3cccnc3)n2)cc1 | 7.5% (active)
60 | c1ccc(C[C@H]2CNCCN2CCC23CC4CC(CC(C4)C2)C3)cc1 | 26.5% (active)
61 | CCc1ccc2oc(-c3ccc(N)cc3)nc2c1 | 17% (active)
62 | COc1cc2c(cc1O)C(SC)=NC(C)(C)C2 | 26.5% (active)
63 | COc1ccc(-c2csc(Nc3ccc(O)cc3)n2)cc1 | 10% (active)
64 | C[C@H](NC(=O)c1nc[nH]c1C(=O)NCC(=O)OC(C)(C)C)c1ccccc1 | 13% (active)
65 | O=C(COC(=O)c1cccc(Br)c1)Nc1cccc2c1C(=O)c1ccccc1C2=O | inactive
66 | COc1ccc(C(C[N+](=O)[O-])n2nc(C)cc2C)cc1 (centres undefined) | 10% (active)
67 | CCCCC1S/C(=N/N=C/c2cccs2)NC1=O (centres undefined) | 18% (active)
68 | CCn1c(O)c(N=NC2=NC(=O)CS2)c2cc(C)ccc21 | inactive
69 | CCCCOC(=O)CNc1nnc(SCC(=O)OCC)[nH]c1=O | 63.5% (active)
70 | CCOC(=O)[C@@H]1[C@H]2COc3ccc(Br)cc3[C@H]2N2C(=O)N(c3ccc(Cl)cc3)C(=O)[C@@]12C | inactive
71 | O=C(/C=C/c1ccc(Cl)c([N+](=O)[O-])c1)c1ccc(O)cc1 | 22% (active)
72 | Cc1ccc(Nc2nc(N)nc(CN3CCN(Cc4ccccc4)CC3)n2)cc1Cl | inactive
73 | Cc1nn2c(=O)cc(COC(=O)c3ccc(NC(=O)C(C)(C)C)cc3)nc2s1 | inactive
74 | Oc1ccc(-c2[nH]ncc2-c2nc3ccccc3s2)c(O)c1 | 12% (active)
75 | O=C1Nc2ccc(Br)cc2/C1=N/N=C/C1=C(N2CCOCC2)C(=C\c2ccccc2)/CC1 | 18.5% (active)
76 | Cc1nn(C(C)C(=O)N2CCOCC2)c(=O)c2nn(-c3ccccc3)c(C)c12 (centres undefined) | inactive
77 | CCOc1ccc(NC(=O)C/C(C)=N/NC(=O)Cc2cccs2)cc1 | inactive
78 | COc1ccccc1C1C(C#N)=C(N)Oc2c1c(-c1ccccc1)nn2-c1ccccc1 (centres undefined) | 34.5% (active)
79 | Oc1ccc(/C=N/Nc2ccc(C(F)(F)F)cn2)cc1O | 16.5% (active)
